Hit rate of the full screen: of about 310,000 compounds, about 11,000 (3.5%) were called active. Roughly 8% stayed inconclusive and do not appear here. The sample holds actives, similar compounds and a random draw of the others, so the mix is not that of the screen. The call rests on the fitted dose curve; in most records, active means well fitted inhibition curve with a large enough effect; inconclusive means small, poorly fitted or top-dose-only effect, or effect the other way; inactive means flat fitted curve, though single readings scatter.
Experiment: VP16 counterscreen qHTS for inhibitors of ROR gamma transcriptional activity;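 further: Gal4-VP16 expression switched on by copper sulfate through the metallothionein promoter; nearly all actives have a fitted effect of over 50% in size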
Conditions: Drosophila S2 Gal4-VP16 UAS-luciferase, luminescence, 20 h; series mostly up to 53.6 µM; activity, negative = inhibition: at the top concentration
On the % scale 0 is the no-effect control and ±100 the full control effect; potency means the concentration at half of the fitted maximal effect.

| SMILES | activity, negative = inhibition | Potency |
| --- | --- | --- |
| CC(=O)N(C)c1ccc(NC(=O)Nc2cccc3ccccc23)cc1 | -1.22% (inactive) |  |
| Cc1cc2oc(=O)cc(CN3CCN(Cc4ccccc4)CC3)c2cc1C | 2.41% (inactive) |  |
| CN(CC(=O)NCc1ccc(Cl)cc1)S(=O)(=O)c1cccs1 | 24.2% (inactive) |  |
| CCCn1nnnc1NC(=O)COc1ccc(Cl)cc1C |  | 2 µM (active) |
| C=CCn1c(SCc2csc(C)n2)nc2scc(-c3ccc(C)o3)c2c1=O | -2.23% (inactive) |  |
| CC1CCN(c2ccc(S(=O)(=O)Nc3cc(C(=O)O)cc(C(=O)O)c3)cc2[N+](=O)[O-])CC1 | -8.43% (inactive) |  |
| CCn1c(CC(=O)Nc2ccccc2C)nnc1SCC(=O)NC1=NCCS1 | 1.12% (inactive) |  |
| O=S(=O)(NC1CCCCC1N1CCC(O)CC1)c1ccc(Cl)cc1 (stereo not drawn) | -8.83% (inactive) |  |
| Cc1cc(NC(=O)CCC(=O)N(Cc2ccccc2)C(C(=O)NC2CCCC2)c2ccc(C)o2)no1 (stereo not drawn) | -2.38% (inactive) |  |
| Cn1c(CO)cnc1SCc1ccccc1 | 1.65% (inactive) |  |
| CCc1ccc(N2CC(C(=O)N3CCCCCC3)CC2=O)cc1 (stereo not drawn) | 13.1% (inactive) |  |
| COc1ccc(NC(=O)C2CCN(S(=O)(=O)c3ccc4[nH]c(=O)oc4c3)CC2)c(OC)c1 | -0.696% (inactive) |  |
| CCCCn1c(SCC(=O)NCC2CCCO2)nc2ccc(N3CCOCC3)cc2c1=O (stereo not drawn) |  | 11.2 µM (active) |
| CC(=O)N1CCCc2cc(S(=O)(=O)N3CCCC(C(=O)N4CCN(c5cccc(Cl)c5)CC4)C3)ccc21 (stereo not drawn) |  | 3.98 µM (active) |
| CC(C)OCCCNc1ncnc2c1[nH]c1ccc(F)cc12 |  | 2.82 µM (active) |
| COc1cc(C(=O)NC2CCN(Cc3ccccc3)CC2)cc(Cl)c1OC(C)C | -9.67% (inactive) |  |
| COc1cccc(C(=O)N/N=C(\C)c2cccc(NC(=O)c3ccc(F)cc3)c2)c1OC | -3.24% (inactive) |  |
| Cc1c(C)c2ccc(OCC(=O)N3CCN(c4cccc(Cl)c4)CC3)cc2oc1=O | -5.7% (inactive) |  |
| CC1(C)Cc2c(sc(NC(=O)C(=O)NCC3CCCO3)c2C(=O)O)CO1 (stereo not drawn) | 9.69% (inactive) |  |
| CN(C)S(=O)(=O)c1ccc(Oc2ccc(S(=O)(=O)N(C)C)cc2)cc1 |  | 3.16 µM (active) |
| N=c1oc2ccccc2cc1C(=O)N/N=C/c1ccccc1 | -9.15% (inactive) |  |
| COc1ccc(CN2C3CCCC2CC(NC(=O)c2cccc(F)c2)C3)cc1 (stereo not drawn) | 4.69% (inactive) |  |
| Cc1cc(C)cc(NC(=S)NCc2ccc(F)cc2)c1 |  | 3.98 µM (active) |
| O=C(NCCCN1CCOCC1)c1ccc2c(c1)N(Cc1cccc(F)c1)C(=O)c1ccccc1S2 | -0.386% (inactive) |  |
| Cc1cc(NC(=O)COc2ccc(Cl)cc2Cl)n(CCC#N)n1 | 11.1% (inactive) |  |
| COCCNC(=O)c1ccc2c(c1)ncn2-c1ccc(C)c(Cl)c1 | 2.37% (inactive) |  |
| Cc1nc2ccccc2n1CC(=O)N/N=C/c1cccnc1 | 3.63% (inactive) |  |
| NS(=O)(=O)c1ccc(Nc2nc(-c3ccccc3)cs2)cc1 | -27.5% (inactive) |  |

Reference: PubChem BioAssay AID2546 (National Center for Advancing Translational Sciences (NCATS), 2010)
